PubChem BioAssay (NCI)
Values joined by “and” are separate entries in the source; they are usually repeats but may differ in a detail not shown here. Equal values may be shown once. The panel holds about 79,000 compounds, 15% with a hit somewhere; the sample as a whole holds those more often. Some compounds were tested as several samples or in several runs, with calls that do not always agree. Active and inactive are the calls of the source. Rule as the data show it: active = growth inhibition above about 70%; inactive = the rest.

What was measured:
[1] = NCI Yeast Anticancer Drug Screen. Data for the rad52 strain (AID 147);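 also: 0% = growth of vehicle-treated control cultures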; details: S. cerevisiae rad52 mutant growth inhibition, stronger effect = higher value
In short: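 Growth of repair-deficient yeast cells was compared between compound-treated and vehicle-treated cultures to give percent inhibition.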

[2] = NCI Yeast Anticancer Drug Screen. Data for the wt1 strain (AID 149);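 also: 0% = growth of vehicle-treated wt1 cultures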; details: S. cerevisiae wt1 strain (SPY 50644) growth inhibition, stronger effect = higher value
In short: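 Yeast wt1 strain exposed to compounds; growth inhibition measured relative to vehicle-treated controls.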

[3] = NCI Yeast Anticancer Drug Screen. Data for the rad50EPP+ strain (AID 151);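 also: 0% = growth of vehicle-treated control cultures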; details: S. cerevisiae rad50 mutant strain, stronger effect = higher value
In short: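 Measured: growth inhibition of rad50EPP+ yeast. Reference: vehicle-treated controls. Screen uses strains with defined genetic alterations in DNA damage repair or cell cycle control.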

[4] = NCI Yeast Anticancer Drug Screen. Data for the mgt1 strain (AID 153); details: S. cerevisiae mgt1 mutant growth inhibition, stronger effect = higher value
In short: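 Compounds were applied to mgt1 mutant yeast, and growth was then compared against vehicle-treated control cultures to give percent inhibition.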

[5] = NCI Yeast Anticancer Drug Screen. Data for the rad50 strain (AID 155);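 also: 0% = growth of vehicle-only cultures of the same strain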; details: S. cerevisiae rad50 strain growth inhibition, stronger effect = higher value
In short: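 Yeast carrying a defined DNA repair defect were exposed to test compounds, and growth was compared with vehicle-treated controls to give percent inhibition.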

[6] = NCI Yeast Anticancer Drug Screen. Data for the mec2-1 strain (AID 157); details: S. cerevisiae mec2-1 strain, stronger effect = higher value
In short: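 Compounds were applied to mec2-1 yeast cells. Their growth was then compared with that of vehicle-treated cultures to give growth inhibition.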

[7] = NCI Yeast Anticancer Drug Screen. Data for the rad14 strain (AID 159);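 also: 0% = growth of vehicle-treated control cultures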; details: S. cerevisiae rad14 strain growth inhibition, stronger effect = higher value
In short: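 Yeast cells carrying a defined DNA-repair defect were exposed to compounds, and growth inhibition was calculated relative to vehicle-treated control cultures.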

[8] = NCI Yeast Anticancer Drug Screen. Data for the sgs1 mgt1 strain (AID 161);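 also: 0% = growth of cultures given vehicle only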; details: S. cerevisiae sgs1 mgt1 strain, stronger effect = higher value
In short: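 This yeast growth screen uses a strain with defined DNA-repair lesions; compound-treated growth is compared with vehicle-treated growth.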

[9] = NCI Yeast Anticancer Drug Screen. Data for the CLN2oe strain (AID 163);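 also: 0% = growth of vehicle-only control cultures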; details: S. cerevisiae CLN2oe strain, stronger effect = higher value
In short: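 Cells of an engineered yeast line with disturbed cell-cycle regulation are treated with compound. Inhibition of growth is then calculated relative to the vehicle-treated reference.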

[10] = NCI Yeast Anticancer Drug Screen. Data for the cln2 rad14 strain (AID 165);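 also: 0% = growth equal to vehicle treated cultures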; details: S. cerevisiae cln2 rad14 strain, stronger effect = higher value
In short: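 Strain: cln2 rad14 yeast, altered in cell cycle control and DNA damage repair. Read-out: growth inhibition vs vehicle.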

[11] = NCI Yeast Anticancer Drug Screen. Data for the bub3 strain (AID 167); details: S. cerevisiae bub3 mutant strain, stronger effect = higher value
In short: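 Compounds were applied to a genetically altered yeast strain carrying a cell-cycle control defect. Growth inhibition was scored against vehicle-treated controls.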

[12] = NCI Yeast Anticancer Drug Screen. Data for the wt2 strain (AID 169);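 also: 0% = growth of vehicle-treated yeast cultures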; details: S. cerevisiae wt2 strain growth inhibition, stronger effect = higher value
In short: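 Growth of compound-treated yeast is measured and expressed as inhibition relative to vehicle-only controls.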

[13] = NCI Yeast Anticancer Drug Screen. Data for the mlh1 strain (AID 171);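 also: 0% = growth of vehicle-treated control cultures of the same strain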; details: S. cerevisiae mlh1 strain growth inhibition, stronger effect = higher value
In short: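 Test agents were incubated with yeast bearing a defined DNA damage repair or cell cycle control alteration; values are growth inhibition normalised to vehicle-treated cultures.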

[14] = NCI Yeast Anticancer Drug Screen. Data for the sgs1 strain (AID 173);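 also: 0% = growth of vehicle-only control cultures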; details: S. cerevisiae sgs1 mutant, stronger effect = higher value
In short: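 Strain with an altered DNA repair or cell cycle pathway exposed to compound. Growth then measured. Value = inhibition versus vehicle control.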

[15] = NCI Yeast Anticancer Drug Screen. Data for the rad18 strain (AID 177); details: S. cerevisiae rad18 mutant growth inhibition, stronger effect = higher value
In short: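 DNA-repair-defective yeast; compound treatment; growth inhibition scored against vehicle.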

[16] = NCI Yeast Anticancer Drug Screen. Data for the mlh1 rad18 strain (AID 175); details: S. cerevisiae mlh1 rad18 strain growth inhibition, stronger effect = higher value
In short: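 A repair-deficient yeast strain is exposed to test compound, and growth is scored relative to vehicle-treated controls.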

[17] = at 5.0 µM (retest, dose inferred, filed as 0.5)
[18] = at 50.0 µM (retest, dose inferred, filed as 5.0)

Measured: growth inhibition

Cc1cc(-c2cc(C)c(O)c(C(C)(C)C)c2)cc(C(C)(C)C)c1O
52% (inactive) and 93% (active): [11]; [18]
45% (inactive) and 90% (active): [8]; [18]
70.2% (active) and 37.4% (inactive): [11]; at 50.0 µM
active: [1]; at 100.0 µM 75% | [2]; at 100.0 µM 70% | [5]; [18] 98% and 74% | [5]; at 50.0 µM 70.5% and 77.3% | [5]; at 100.0 µM 72% | [6]; [18] 98% and 91% | [7]; at 100.0 µM 72% | [9]; at 100.0 µM 73% | [10]; [18] 81% and 91% | [15]; at 100.0 µM 74%
inactive: [1]; at 1.2 µM -37% | [1]; at 3.7 µM -34% | [1]; at 11.0 µM -17% | [1]; at 33.0 µM 48% | [2]; at 1.2 µM -52% | [2]; at 3.7 µM -49% | [2]; at 11.0 µM -44% | [2]; at 33.0 µM 6% | [3]; at 1.2 µM -35% | [3]; at 3.7 µM -31% | [3]; at 11.0 µM -29% | [3]; at 33.0 µM -25% | [3]; at 100.0 µM -4% | [4]; at 1.2 µM -49% | [4]; at 3.7 µM -51% | [4]; at 11.0 µM -49% | [4]; at 33.0 µM -16% | [4]; at 100.0 µM 57% | [5]; at 1.2 µM -2% | [5]; at 3.7 µM -4% | [5]; [17] 43% and 15% | [5]; at 11.0 µM 11% | [5]; at 33.0 µM 52% | [6]; at 1.2 µM -30% | [6]; at 3.7 µM -23% | [6]; [17] 51% and -6% | [6]; at 11.0 µM -10% | [6]; at 33.0 µM -2% | [6]; at 50.0 µM 65.3% and 61.5% | [6]; at 100.0 µM 55% | [7]; at 1.2 µM -16% | [7]; at 3.7 µM -10% | [7]; at 11.0 µM -23% | [7]; at 33.0 µM 25% | [8]; [17] 10% and 18% | [9]; at 1.2 µM -51% | [9]; at 3.7 µM -62% | [9]; at 11.0 µM -42% | [9]; at 33.0 µM 15% | [10]; [17] 52% and -17% | [11]; at 1.2 µM -6% | [11]; at 3.7 µM 5% | [11]; [17] 43% and 5% | [11]; at 11.0 µM 24% | [11]; at 33.0 µM 40% | [11]; at 100.0 µM 65% | [12]; at 1.2 µM -32% | [12]; at 3.7 µM -18% | [12]; at 11.0 µM -17% | [12]; at 33.0 µM 4% | [12]; at 100.0 µM 66% | [13]; at 1.2 µM -44% | [13]; at 3.7 µM -31% | [13]; at 11.0 µM -28% | [13]; at 33.0 µM 9% | [13]; at 100.0 µM 65% | [14]; at 1.2 µM -20% | [14]; at 3.7 µM -8% | [14]; at 11.0 µM -6% | [14]; at 33.0 µM 30% | [14]; at 100.0 µM 59% | [15]; at 1.2 µM -42% | [15]; at 3.7 µM -36% | [15]; at 11.0 µM -26% | [15]; at 33.0 µM 29%
66.3% (inactive) and 80.8% (active): [8]; at 50.0 µM
77.8% (active) and 65.8% (inactive): [10]; at 50.0 µM

CCCCCCOC(=O)NCCOC(=O)Nc1ccccc1
inactive: [1]; at 1.2 µM 1% | [1]; at 3.7 µM 3% | [1]; at 11.0 µM 7% | [1]; at 33.0 µM 7% | [1]; at 100.0 µM 6% | [2]; at 1.2 µM 1% | [2]; at 3.7 µM 1% | [2]; at 11.0 µM 2% | [2]; at 33.0 µM 2% | [2]; at 100.0 µM 1% | [3]; at 1.2 µM 3% | [3]; at 3.7 µM 6% | [3]; at 11.0 µM 11% | [3]; at 33.0 µM 17% | [3]; at 100.0 µM 15% | [4]; at 1.2 µM -1% | [4]; at 3.7 µM 1% | [4]; at 11.0 µM 3% | [4]; at 33.0 µM 22% | [4]; at 100.0 µM 4% | [5]; at 1.2 µM 4% | [5]; at 3.7 µM 5% | [5]; [17] 0% | [5]; at 11.0 µM 7% | [5]; at 33.0 µM 8% | [5]; [18] 5% | [5]; at 50.0 µM 19.7% | [5]; at 100.0 µM 7% | [6]; at 1.2 µM 0% | [6]; at 3.7 µM 3% | [6]; [17] -5% | [6]; at 11.0 µM 3% | [6]; at 33.0 µM 5% | [6]; [18] 1% | [6]; at 50.0 µM 6.15% | [6]; at 100.0 µM 8% | [7]; at 1.2 µM 6% | [7]; at 3.7 µM 7% | [7]; at 11.0 µM 12% | [7]; at 33.0 µM 17% | [7]; at 100.0 µM 16% | [8]; [17] 12% | [8]; [18] 10% | [8]; at 50.0 µM 20.2% | [9]; at 1.2 µM 1% | [9]; at 3.7 µM 4% | [9]; at 11.0 µM 1% | [9]; at 33.0 µM 3% | [9]; at 100.0 µM -2% | [10]; [17] 5% | [10]; [18] 19% | [10]; at 50.0 µM 6.5% | [11]; at 1.2 µM 3% | [11]; at 3.7 µM 2% | [11]; [17] 9% | [11]; at 11.0 µM 5% | [11]; at 33.0 µM 1% | [11]; [18] -2% | [11]; at 50.0 µM 11.1% | [11]; at 100.0 µM 0% | [12]; at 1.2 µM 1% | [12]; at 3.7 µM -1% | [12]; at 11.0 µM -1% | [12]; at 33.0 µM 0% | [12]; at 100.0 µM -2% | [13]; at 1.2 µM -1% | [13]; at 3.7 µM -1% | [13]; at 11.0 µM 2% | [13]; at 33.0 µM 4% | [13]; at 100.0 µM 6% | [14]; at 1.2 µM 2% | [14]; at 3.7 µM 2% | [14]; at 11.0 µM 3% | [14]; at 33.0 µM 9% | [14]; at 100.0 µM 9% | [16]; [17] 19% | [16]; [18] 53% | [16]; at 50.0 µM 17.7% | [15]; at 1.2 µM 2% | [15]; at 3.7 µM 2% | [15]; at 11.0 µM 13% | [15]; at 33.0 µM 4% | [15]; at 100.0 µM 6%
